# Assay results published in PubChem BioAssay.
# Experiments:
# [1] = system: Human papillomavirus type 1a protein E7 (residues 44-93); test: small molecules binding HPV E7 44-93 – biochemical, small-molecule microarray, residues 44-93, 635 nm fluorescence, primary screen (AID 1108); conditions: fluorescence 635 nm, higher = more signal;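 further: E7 fragment applied at 1 µg/mL in TBST for 1 h at 4 C; score combines spot fluorescence with its signal to noise ratio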
# [2] = hepatitis C replication reporter changes, two-sided – Huh7 cells, luciferase reporter, HCV replication inhibitor project, primary screen (AID 1109); conditions: Huh7 HCV replicon luciferase reporter, 48 h; higher = more signal;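 further: huh7 hepatoma cells harbouring a luciferase neomycin HCV replicon reporter; luciferase luminescence as measure of HCV replicon replication; test concentration not given here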
# [3] = biological target: Left-right determination factor 2 (Homo sapiens) (UniProt O00292); test: small molecules binding LEFTY2 protein – biochemical, small-molecule microarray, 635 nm fluorescence scan, primary screen (AID 1110); conditions: higher = more signal
# [4] = biological target: Calmodulin-1 (Homo sapiens) (UniProt P0DP23); test: small molecules binding calmodulin-1 with EGTA – biochemical, small-molecule microarray, Cy5-labelled CALM1, profiling panel (AID 1111); conditions: Cy5-CALM1 binding fluorescence, higher = more signal;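 further: labelled calmodulin applied in Tris saline Tween buffer holding calcium plus EGTA and DTT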
# [5] = biological target: Calmodulin-1 (Homo sapiens) (UniProt P0DP23); test: small molecules binding Ca-loaded calmodulin-1 – biochemical, small-molecule microarray, Cy5-labelled CALM1, plus calcium, artefact control for SMM control-protein annotation, profiling panel (AID 1112); conditions: Cy5-CALM1 binding fluorescence, higher = more signal;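 further: score merges spot fluorescence with signal to noise from triplicate slides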
# [6] = probe aWnt5a binding to arrayed compounds – biochemical, biotinylated probe, 635/667 nm fluorescence, primary screen (AID 1113); conditions: small-molecule microarray, higher = more signal;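 further: score merges 667 nm fluorescence intensity with signal-to-noise per printed feature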
# [7] = probe aShh binding to arrayed compounds – biochemical, biotinylated probe, 635/667 nm fluorescence, primary screen (AID 1114); conditions: small-molecule microarray, higher = more signal;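 further: probe is biotin-labelled aShh protein from a stem cell growth factor screen; measures binding of labelled protein to compounds printed on the slide; score merges feature fluorescence at 667 nm with signal-to-noise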
# [8] = probe aNog binding to arrayed compounds – biochemical, biotinylated probe, 635/667 nm fluorescence, primary screen (AID 1115); conditions: small-molecule microarray, higher = more signal;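 further: probe is biotinylated aNog protein used at 0.15 µg/mL for 1 h at 4 C; z-score combines 667 nm fluorescence of each spot with its signal to noise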
# [9] = biological target: Torsin-1A-interacting protein 1 (Homo sapiens) (UniProt Q5JTV8); test: compound microarray binding of lysate hLAP1 – cell lysate, small-molecule microarray, COS7 lysate, 635/667 nm fluorescence, primary screen (AID 1116); conditions: 635 nm fluorescence, higher = more signal
# [10] = biological target: Alpha-bungarotoxin (Bungarus multicinctus) (UniProt P60615); test: compounds binding labelled alpha-BTX control protein – biochemical, small-molecule microarray, Alexa647 label, 635/667 nm fluorescence, artefact control for SMM control protein annotation, profiling panel (AID 1117); conditions: alpha-BTX-A647 binding fluorescence, higher = more signal
# Alpha-bungarotoxin (Bungarus multicinctus), sequence (P60615 whole entry, looked up): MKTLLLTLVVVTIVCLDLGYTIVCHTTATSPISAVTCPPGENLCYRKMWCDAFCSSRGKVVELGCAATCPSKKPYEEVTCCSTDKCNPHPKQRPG
# Torsin-1A-interacting protein 1 (Homo sapiens), sequence (Q5JTV8 whole entry, looked up): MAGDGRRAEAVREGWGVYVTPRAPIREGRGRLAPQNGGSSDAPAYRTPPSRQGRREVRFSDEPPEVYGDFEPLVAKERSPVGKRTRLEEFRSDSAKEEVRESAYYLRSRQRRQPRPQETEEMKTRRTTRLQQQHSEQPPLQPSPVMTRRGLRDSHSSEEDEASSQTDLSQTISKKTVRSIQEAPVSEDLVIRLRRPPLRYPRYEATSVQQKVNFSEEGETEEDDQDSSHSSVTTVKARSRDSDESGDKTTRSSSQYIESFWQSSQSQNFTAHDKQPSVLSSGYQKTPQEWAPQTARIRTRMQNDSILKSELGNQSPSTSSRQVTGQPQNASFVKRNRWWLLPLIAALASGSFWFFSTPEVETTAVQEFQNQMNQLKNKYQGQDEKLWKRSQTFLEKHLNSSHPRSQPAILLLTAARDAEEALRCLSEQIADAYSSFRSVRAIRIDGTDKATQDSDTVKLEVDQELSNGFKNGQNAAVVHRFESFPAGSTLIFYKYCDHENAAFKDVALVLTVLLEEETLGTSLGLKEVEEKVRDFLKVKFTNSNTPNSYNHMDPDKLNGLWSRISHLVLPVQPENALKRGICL
# Left-right determination factor 2 (Homo sapiens), sequence (O00292 whole entry, looked up): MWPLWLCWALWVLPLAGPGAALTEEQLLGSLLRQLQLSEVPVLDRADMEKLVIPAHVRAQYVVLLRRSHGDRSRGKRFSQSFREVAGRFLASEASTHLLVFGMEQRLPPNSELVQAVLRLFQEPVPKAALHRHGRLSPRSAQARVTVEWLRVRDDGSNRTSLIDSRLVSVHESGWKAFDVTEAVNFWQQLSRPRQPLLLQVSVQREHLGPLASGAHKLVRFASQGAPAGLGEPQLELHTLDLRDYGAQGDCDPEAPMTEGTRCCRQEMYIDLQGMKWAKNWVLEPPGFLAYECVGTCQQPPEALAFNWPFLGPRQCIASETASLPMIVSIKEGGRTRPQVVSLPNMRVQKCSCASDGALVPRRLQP
Compound,composite z-score [1],z-score [2],composite z-score [3],composite z-score [4],composite z-score [5],composite z-score [6],composite z-score [7],composite z-score [8],composite z-score [9],composite z-score [10]
NC(=O)[C@H]1[C@@H]2C(=O)O[C@@H](c3ccccc3)[C@@H](c3ccccc3)N2[C@@H](c2ccc(OCCO)cc2)[C@]12C(=O)Nc1ccc(C#CCCO)cc12,0.333,-1.39,-0.128,0.947,0.382,0.055,-0.253,-0.387,0.757,1.59
CS(=O)(=O)CCOC(=O)C1=CC(CCCO)=CC(c2ccc(CN3CCCC3)cc2)N(Cc2sc3ccccc3c2Cl)C=C1C(=O)OCCS(C)(=O)=O (stereo not given),0.611,-2.64,1.12,2.26,0.91,-0.0297,0.318,1.49,2.83,2.86
COCCOC(=O)N1C(=O)[C@@]2(c3cc(C#CC4(O)CCCCCC4)ccc31)[C@H](c1ccc(O)cc1)N1[C@H](c3ccccc3)[C@H](c3ccccc3)OC(=O)[C@H]1[C@@H]2C(=O)N1CCN(c2ncccn2)CC1,1.35,-1.58,0.45,1.83,0.18,0.0375,0.679,-0.679,1.21,0.383
CC[C@@H]1C=C(C(=O)O)[C@H](c2ccc(C#N)cc2)N1S(=O)(=O)c1ccc(C)cc1,0.458,-0.651,0.635,1.45,-0.0241,0.0136,-0.0324,0.598,2.47,0.62
CC#CCO[Si](C#Cc1ccccc1)(C(C)C)C(C)C,-2.07,0.046,-0.0764,-0.0874,0.877,-0.224,-0.0769,-0.281,-0.785,-1.53
CCCCCCCCCC(O)C1C=CC2C(=O)N(c3ccccc3)C(=O)C2N1Nc1cc(OC)c(OC)c(OC)c1 (stereo not given),0.903,-2.58,-1.12,1.01,1.03,-0.0685,0.239,0.641,0.559,0.774
CCCC=C(CCC)[C@@H](NP(=O)(c1ccccc1)c1ccccc1)c1ccc(-c2ccccc2)cc1,1.23,-2.72,0.53,0.877,0.796,0.328,0.972,1.35,0.946,1.3
COc1ccc(CCNC(=O)[C@@H]2c3ccccc3C(=O)N(C3CCCCC3)[C@H]2c2ccc(CO)cc2)cc1,1.48,-1.82,-0.306,0.112,-0.184,-0.0403,0.0098,-0.402,-0.17,0.371
CCCC=C(CCC)[C@@H](NC(=O)C(C)(C)C)c1ccc(C(=O)OC)cc1,1.32,-1.01,-0.494,1.72,1.43,0.191,0.572,1.98,0.321,1.5
COCCOC(=O)N1C(=O)[C@@]2(c3cc(C#CC4=CCCCC4)ccc31)[C@H](c1ccccc1OCCO)N1[C@H](c3ccccc3)[C@H](c3ccccc3)OC(=O)[C@H]1[C@@H]2C(=O)NC[C@H](O)c1ccccc1,1.4,-3.19,0.869,1.04,0.213,0.0839,0.0081,-0.939,0.978,1.64
Cc1ccc(NN2C(C(O)c3c(F)cccc3Cl)C=CC3C(=O)N(C4CCCCC4)C(=O)C32)cc1 (stereo not given),0.51,-1.26,-0.348,1.96,1.14,-0.0179,0.261,1.22,0.983,1.93
CCCC=C(CCC)[C@@H](NS(=O)(=O)c1ccc(C(F)(F)F)cc1)c1ccccc1,0.608,-0.0015,-0.318,0.641,0.951,0.0853,-0.106,0.711,-0.127,0.261
C=CCNC(=O)[C@@H]1[C@H]2C(=O)O[C@H](c3ccccc3)[C@H](c3ccccc3)N2[C@H](c2ccccc2OCCO)[C@@]12C(=O)Nc1ccc(C#CCC(C(=O)OC)C(=O)OC)cc12,0.562,-3.28,-0.034,0.138,-0.147,-0.0258,-0.147,-0.303,0.458,0.894
C=CC[C@]1(C(=O)N2CCCCC2)N=C(c2ccc(OCCCO)cc2)O[C@H]1c1ccccc1CN=[N+]=[N-],1.42,-2.64,0.264,1.7,0.204,0.0246,-0.138,-0.769,0.447,0.875
CC1CC/C=C\[C@H]2OC34C=CCN(c5ccc(Cl)cc5)C(=O)[C@H]3N(C(C)CO)C(=O)[C@]4(C)C2C(=O)O1 (stereo not given in full),-0.815,-1.16,-0.707,0.253,-0.141,-0.124,-0.289,-0.0133,0.0045,-0.664
CCCNC(=O)[C@@]1(C)c2ccccc2C(=O)N(c2ccc(C)cn2)[C@H]1c1ccc(CO)cc1,-0.846,0.155,0.384,-0.474,-0.524,-0.124,-0.291,0.0373,0.311,-0.163
C=C[C@H]1C(C(=O)OCC)=CC[C@@H](c2ccccc2)N1S(=O)(=O)c1ccc(C)cc1,1.4,-2.78,0.0641,0.577,-0.0986,0.0077,-0.181,-0.289,0.325,0.621
COc1cc2c(cc1O)C(C1CC1)N(Cc1cccc(OC(F)(F)F)c1)CC2 (stereo not given),-1.05,-2.75,-0.116,-1.67,-0.453,-0.062,-0.0793,-0.147,0.108,-0.41

Compound,composite z-score [1],z-score [2],composite z-score [3],composite z-score [4],composite z-score [5],composite z-score [6],composite z-score [7],composite z-score [8],composite z-score [9],composite z-score [10]
[N-]=[N+]=NCc1ccccc1[C@H]1OC(c2ccc(OCCCO)cc2)=N[C@@]1(Cc1ccccc1N=[N+]=[N-])C(=O)NCC(O)CO (stereo not given in full),1.46,-1.75,-0.591,1.33,0.734,0.112,0.28,1.63,1.48,1.08
CCCCN1CC=CC23O[C@@H]4/C=C\CCC(C)OC(=O)C4[C@H]2C(=O)N(CCCO)[C@@H]3C1=O (stereo not given in full),-0.169,-0.398,-0.949,-0.0083,0.458,-0.252,0.535,-0.362,-0.318,-0.566
COCCCNC(=O)[C@@H]1c2ccccc2C(=O)N(C(C)C)[C@H]1c1ccc(CO)cc1,-1.72,-0.183,0.0506,0.355,0.254,-0.0828,-0.221,-0.1,0.846,0.886
CC(C)C(CO)N1C(=O)[C@@H]2C3C(=O)OCCC/C=C\[C@H]3OC23C=CCN(Cn2nnc4ccccc42)C(=O)[C@@H]13 (stereo not given in full),1.32,0.236,-0.874,-0.42,0.0878,-0.202,-0.229,0.407,1.92,-1.15
C=CCC(OC(C)=O)[C@@H]1[C@@H](N(Cc2ccc(-c3ccccc3)cc2)C(=O)c2ccc(-c3ccccc3)cc2)c2cc(OCCCO)ccc2N1C(=O)c1ccc2ccccc2c1 (stereo not given in full),0.508,-0.415,-0.0379,0.493,0.839,-0.11,0.0141,-0.284,0.0403,-0.116
COc1cc(NN2C(C(O)c3cc(OC)c(OC)c(OC)c3)C=CC3C(=O)N(C)C(=O)C32)cc(OC)c1OC (stereo not given),1.09,-0.336,-0.229,1.34,0.278,0.0599,0.23,0.849,0.904,1.24
CN1C(=O)C2C=CC(C(O)c3cccn3C)N(Nc3ccc([N+](=O)[O-])cc3[N+](=O)[O-])C2C1=O (stereo not given),0.0443,-0.0091,-0.135,1.08,0.212,0.0357,0.496,0.31,-0.0083,0.401
C=CCC(OC(C)=O)[C@@H]1[C@@H](N(Cc2cc3ccccc3o2)C(=O)Cc2ccc(F)cc2)c2cc(OCCCO)ccc2N1C(=O)Cc1ccc2ccccc2c1 (stereo not given in full),-0.266,0.185,-0.537,0.0637,0.34,-0.147,0.0639,-0.136,0.0568,0.317
CCN(CC)c1ccc(N2CC=CC34O[C@@H]5/C=C\CCCOC(=O)C5[C@H]3C(=O)N(C(C)CO)[C@@H]4C2=O)cc1 (stereo not given in full),-0.0836,-0.261,-0.469,-0.479,-0.619,-0.0405,0.297,0.0073,-0.421,1.04
CCCCNC(=O)c1ccc(C#CC(C)(C)C)c(OC(C)=O)c1,0.845,-0.196,0.806,0.0614,-0.526,-0.159,-0.117,-0.256,0.5,0.608
[N-]=[N+]=Nc1ccccc1C[C@@]1(C(=O)NCCN2CCOCC2)N=C(c2ccc(OCCCO)cc2)O[C@@H]1c1ccccc1N=[N+]=[N-],-0.241,-2.99,0.0057,1.94,0.455,0.0543,0.411,-0.406,1.08,1.74
C=C(COC)/C(=C/C[C@H](OC(=O)c1ccncc1)c1ccc(CO)o1)c1cnc2ccccc2c1,1.38,-0.403,0.321,-0.0747,-0.91,-0.0758,0.337,-0.12,0.865,1.91
COc1ccc([Si](C)(C)[C@@H]2[C@@H](CCO)O[C@]3(C(=O)N(Cc4ccccc4)c4ccc(NC(=O)[C@H](C)O)cc43)[C@H]2C)cc1,1.35,-5.08,0.387,1.46,-0.153,0.0559,-0.0738,-0.0428,1.5,0.484
COc1cc(NN2C(C(O)c3ccc(N(C)C)cc3)C=CC3C(=O)N(c4ccccc4)C(=O)C32)cc(OC)c1OC (stereo not given),1.36,-0.99,0.143,0.68,0.0572,0.112,0.184,0.531,0.639,0.738
CCCCCN1CC=CC23O[C@@H]4/C=C\CCC(C)OC(=O)C4[C@H]2C(=O)N(C(CO)C(C)C)[C@@H]3C1=O (stereo not given in full),-0.333,-1.64,-0.214,-0.983,-0.876,-0.172,-0.469,-0.463,0.163,0.0325
CCOC(=O)C[C@H]1[C@H](OC(=O)Cc2ccc3c(c2)OCO3)[C@@H](NC(=O)c2ccc3ccccc3n2)c2cc(OCCCO)ccc2N1C(=O)c1ccc2ccccc2n1,0.0977,-1.63,0.464,0.509,-0.0205,-0.0512,0.0048,-0.115,0.0995,0.406
CC(C)C(CO)N1C(=O)[C@@H]2C3C(=O)OCCC/C=C\[C@H]3OC23C=CCN(c2ccc4ccccc4c2)C(=O)[C@@H]13 (stereo not given in full),-0.812,-1.23,-1.43,-0.14,-0.132,-0.0405,-0.0822,0.117,-0.427,-0.287
